Screening results from PubChem.
In the library only some 15% were active in any assay of this set; here they are far more common.
12-LOX inh: ALOX12 (human) lipoxygenase inhibition | P18054 | purified 12hLO, xylenol orange hydroperoxide absorbance | Potency, µM (highest dose often 108 µM), for the others: at the highest dose activity change, negative = inhibition, usual class: inhibitors | hit rate 1.1% among 580,000
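Hydroperoxide product was detected by ferrous iron/xylenol orange as the 573 to 405 nm absorbance ratio. Arachidonic acid at 40 uM (final) was turned over for 30 min at room temperature by 150 nM human 12hLO, pH 7.0 Hepes buffer, after 15 min compound preincubation.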
ELG1 DNA repair: ELG1-dependent DNA repair inhibition. HEK293T ELG1-luciferase reporter, luminescence, 16 h; DNA damage induced by 5-fluorouridine. Potency, µM (highest dose often 46.1 µM), inactives show at the top dose activity change, negative = inhibition, most hits filed as inhibitors. hit rate 2.3% among 330,000; further: nearly all actives have a fitted effect of over 55% in size
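Overnight (16 hr) co-exposure of 2,000 cells/well to 5-fluorouridine and compound at 37 °C preceded detection. Luciferase was quantified via ONE-Glo luminescence; loss of signal denotes inhibition.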
TDP1 cell noCPT: qHTS for Inhibitors of human tyrosyl-DNA phosphodiesterase 1 (TDP1): qHTS in cells in absence of CPT | DT40 Tdp1-/- hTDP1 cells, no CPT, ATP luminescence, 48 h | Potency, µM (top dose mostly 46.2 µM), inactives show at the top dose activity change, negative = growth inhibition, hits mostly inhibitors | hit rate 15% among 420,000 | AID 686978, 2013; further: nearly all actives have a fitted effect of over 55% in size
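Growth kinetics read by CellTiter-Glo luminescence after ≥48 hr at 37 °C. Cells: DT40 Tdp1-/- stably carrying human TDP1, 400 per well, compound exposure in the absence of CPT (DMSO vehicle).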
RORgamma inh: ROR gamma (mouse) transcription inhibition | P51450 | Drosophila S2 Gal4-RORgamma UAS-luciferase reporter, 20 h | Potency, µM (highest dose often 53.6 µM), without a hit: at the top dose activity change, negative = inhibition, most hits filed as inhibitors | hit rate 5.4% among 310,000 | AID 2551; further: nearly all actives have a fitted effect of over 60% in size
Target sequence (P51450 whole entry, looked up, the tested form may be a part): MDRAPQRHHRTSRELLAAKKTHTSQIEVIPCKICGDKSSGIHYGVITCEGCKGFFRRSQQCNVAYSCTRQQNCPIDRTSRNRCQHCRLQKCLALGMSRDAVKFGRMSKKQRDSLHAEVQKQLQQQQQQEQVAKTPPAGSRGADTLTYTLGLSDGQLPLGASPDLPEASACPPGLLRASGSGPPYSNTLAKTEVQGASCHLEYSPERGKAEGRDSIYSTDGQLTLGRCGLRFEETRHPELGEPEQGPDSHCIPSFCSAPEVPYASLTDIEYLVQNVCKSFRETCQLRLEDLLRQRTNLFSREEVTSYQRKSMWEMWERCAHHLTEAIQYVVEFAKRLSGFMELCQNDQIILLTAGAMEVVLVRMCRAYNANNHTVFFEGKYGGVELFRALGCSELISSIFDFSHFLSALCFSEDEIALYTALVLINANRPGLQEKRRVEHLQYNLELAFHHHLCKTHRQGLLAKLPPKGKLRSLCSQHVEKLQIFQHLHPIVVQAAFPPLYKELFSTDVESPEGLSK
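Read-out: Photinus luciferase luminescence; inhibitors lower reporter signal. Insect Schneider cells with Gal4-ROR gamma fusion under metallothionein promoter, UAS reporter; 700 uM final copper sulfate induction, 20 hr, ambient temperature.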
DT40 TDP1 CPT: DT40-hTDP1 cell growth loss with CPT | chicken DT40 Tdp1-/-;hTDP1 cells + 20 nM CPT, ATP luminescence, 48 h | Potency, µM (series often up to 46.2 µM), inactives show at the top dose activity change, negative = growth inhibition, most hits filed as inhibitors | hit rate 12% among 420,000; further: nearly all actives have a fitted effect of over 55% in size
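Chicken DT40 Tdp1-/- cells stably complemented with human TDP1 were seeded at 400 cells/well in medium containing 20 nM camptothecin, exposed to pin-transferred compounds, and grown at 37 °C for at least 48 hr. Viability was read as ATP luminescence.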
VP16 counter: Gal4-VP16 reporter inhibition counter-screen; Drosophila S2 Gal4-VP16 UAS-luciferase, luminescence, 20 h; Potency, µM (highest dose often 53.6 µM), without a hit: at the top dose activity, negative = inhibition, actives largely listed as inhibitors; hit rate 3.5% among 310,000; AID 2546;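 further: Gal4-VP16 expression switched on by copper sulfate through the metallothionein promoter; nearly all actives have a fitted effect of over 50% in size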
* marks the source's active call; other numbers are inactive results; ? = inconclusive; . = no result given; ! = not active in a repeat; [ ] = dose if it differs, or a comment. The call rests on the fitted dose curve; in most records, active means well fitted curve in the direction sought with a large enough effect; inconclusive means small, poorly fitted or top-dose-only effect, or another doubt; inactive means no such curve, though single readings can be large; an effect the other way counts as inactive or inconclusive. On the % scale 0 is the no-effect control and ±100 the full control effect; potency means the concentration at half of the fitted maximal effect.

SMILES	12-LOX inh	ELG1 DNA repair	TDP1 cell noCPT	RORgamma inh	DT40 TDP1 CPT	VP16 counter
O=C(CNCc1ccccn1)Nc1ccc([N+](=O)[O-])cc1C(=O)Nc1ccccc1F	-13.4%	23.1µM*	?	20µM*	?	-19.0%
O=C(Nc1c(-c2ccc(F)cc2)nc2sccn12)c1ccc(S(=O)(=O)N2CCOCC2)cc1	17.6%	.	.	.	.	.
COc1cc(C(O)c2nc(/C=C/c3ccccc3)cs2)ccc1F (centres undefined)	?	.	?	.	18.4µM*	.
CCc1nc2c(OCCn3cccc3)cccn2c1N(C=O)Cc1ccc(OC)cc1	-13.0%	.	?	.	20.6µM*	.
Cc1cc(C)c(CN2CCC3(CC2)Cc2ccccc2CNC3=O)c(C)c1	2.7%[6.33 µM]	.	.	.	.	.
CCCC(=O)N1CCN(c2ccc(NC(=O)c3cc4ccccc4o3)cc2Cl)CC1	120.0%	2.31µM*	3.66µM*	0.1%	3.26µM*	?
CCN(CC)S(=O)(=O)c1cccc(C(=O)Nc2ccc(C#N)cc2)c1	-3.6%	?	8.2µM*	16.1%	?	-2.0%
Cc1ccc2cc(CN(CCCN(C)C)C(=S)NCc3ccccc3)c(=O)[nH]c2c1C	-8.4%	15.0%	?	-2.0%	?	0.7%
O=c1cc(-c2ccccc2)nc2n1Cc1ccccc1-2	0.7%	14.6%	?	-13.9%	-20.2%	2.1%
Cc1cc(NC2CCCC2)n2ncc(-c3ccccc3)c2n1	-0.1%	?	?	7.08µM*	?	8.91µM*
COc1ccc(NCCC(O)c2ccc(Cl)cc2)cc1 (centres undefined)	0.0%	2.7%	-8.7%	10.2%	8.9%	7.2%
CC(=O)Nc1cc(NC(C)=O)cc(-c2nc3ccccc3[nH]2)c1	184.3%	-10.8%	5.8µM*!	0.7%	8.2µM*!	0.0%
CCOc1ccc(Cl)cc1-c1cc(C(=O)NC2CCCCC2)[nH]n1	-9.1%	.	16.4µM*	.	18.4µM*	.
CN(C)S(=O)(=O)c1ccc(Cl)c(NC(=O)CN2CCc3ccccc3C2)c1	11.0%	?	20.6µM*	24.7%	18.4µM*	-2.0%
O=C(Nc1ccc(F)cc1)c1cccn1-c1nnc(N2CCCCC2)s1	-13.1%	.	?	.	?	.
O=C1C2CCCN2C(=O)N1CCCN1CCN(c2cccc(Br)c2)CC1 (centres undefined)	3.98µM*	-7.2%	?	-1.2%	-22.0%	-18.9%
CC1CCc2nn3ccn(CC(=O)Nc4ccc(F)cc4)c(=O)c3c2C1 (centres undefined)	-10.1%	.	.	.	.	.
CCOCc1cc(CN2CCN(c3cccc(Cl)c3)CC2)c(O)c2ncccc12	6.9%	.	7.31µM*	.	8.2µM*	.
Cc1cccc(N2CCN(S(=O)(=O)c3ccc4c(c3)n(C)c(=O)c(=O)n4C)CC2C)c1 (centres undefined)	-27.2%	?	4.8%	-0.3%	-28.2%	-8.1%
COc1ccc(OC)c(CCNC(=O)CCn2c(=O)c3cccn3c3cccnc32)c1	-23.3%	.	16.4µM*	.	?	.
CC1(C)Cc2c(cnn2-c2ccccc2)-c2c1c1ccccc1n2CC(O)CCl (centres undefined)	0.0%	25.9µM*	?	6.3%	?	?
CCNC(=O)NC(=O)CN(C)Cc1cc(C)c(OC)c(C)c1	-0.1%	.	.	.	.	.
Cc1ccccc1S(=O)(=O)NCc1cccnc1	23.6%	0.4%	-15.4%	0.9%	-5.0%	2.2%
c1ccc(-c2nc(NCC3CCCO3)c3oc4ccccc4c3n2)cc1 (centres undefined)	?	16.4µM*	?	-17.1%	-19.7%	8.9%
CCc1ccccc1OCC(=O)c1ccc2c(c1)N(CCCC(=O)NCC1CCCO1)C(=O)CO2 (centres undefined)	53.8%	.	.	.	.	.
SMILES	12-LOX inh	ELG1 DNA repair	TDP1 cell noCPT	RORgamma inh	DT40 TDP1 CPT	VP16 counter
O=C(/C=C/c1cccc([N+](=O)[O-])c1)c1ccc(-c2ccccc2)cc1	4.9%	.	.	.	.	.
Cc1nc(-c2ccc(Cl)cc2)sc1C(=O)N1CCCC(C(=O)O)C1 (centres undefined)	-4.7%	.	.	.	.	.
O=S(=O)(NCCc1cn2ccccc2n1)c1cccc(Cl)c1	3.5%	.	.	.	.	.
CN(C)CCN(C(=O)c1ccc2c(c1)CCCC2)c1nc2cc3c(cc2s1)OCCO3	?	?	29.1µM*	-8.4%	?	2.9%
CCCN1C2CCCC1CC(NC(=S)Nc1ccc(OC)cc1)C2 (centres undefined)	-13.2%	-9.4%	29.1µM*	-5.3%	?	7.9%
Cc1ccccc1C(=O)N1CCC(C(=O)Nc2ccc(F)cc2)CC1	-0.8%	-0.7%	-4.9%	7.2%	-8.0%	-15.7%
O=C(NCc1ccco1)C1(c2ccccc2)CCCC1	-7.1%	-6.1%	7.08µM*	7.1%	10.3µM*	-0.5%
CC(C)C(=O)N1CCOC[C@H](Oc2ccc(C(F)(F)F)cn2)C1	38.5%[176 µM]	.	.	.	.	.
O=C(Nc1c(N2CCCC2)c2ccccc2oc1=O)c1ccccc1	-40.0%	.	.	.	.	.
COCCOC(=O)c1[nH]c2c(c1C)C(=O)CC(c1ccc(OC)c(OC)c1)C2 (centres undefined)	13.3%	?	-27.8%	?	?	-16.0%
CC1CCCCN1S(=O)(=O)c1ccc2nc(N3CCCCCC3)ccc2c1 (centres undefined)	12.6µM*	.	.	.	.	.
COc1ccc(C(=O)c2ccccc2)c(OC)c1	0.1%	.	.	.	.	.
Cc1ccnc(NC(=O)CCC(=O)N(CC(=O)NCc2ccccc2)c2ccc3c(c2)OCO3)c1	13.0%	?	23.1µM*	?	7.31µM*	-3.6%
O=C1C(=O)N(Cc2cccc([N+](=O)[O-])c2)c2ccccc21	-14.5%	-13.7%	0.92µM*	29.2%	0.651µM*	-0.9%
COc1ccc(-c2coc(CCC(=O)N3CCN(c4cc(C)ccc4C)CC3)n2)cc1	20µM*	-6.4%	?	.	?	.
CCC(CC)NC(=O)CN1CCN(c2ccc(C(F)(F)F)cn2)CC1	-16.5%	.	.	.	.	.
CCNC(=O)N(C1CC1)C1CCOC2(CCN(C(=O)NCc3ccc(C)cc3)CC2)C1 (centres undefined)	7.4%	.	.	.	.	.
